# A selection: hits, their analogues and other compounds. The true share with any hit is near 3.2%.
# SMARCA2 activ = activators of SMARCA2 function; 1% of 370,000 active; MG213 cells, MMTV-luciferase reporter, dexamethasone, overnight; activation, % at 9.1 µM; in the data active = activation above about 7.8%;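 also: 0% = vehicle wells and 100% = reference activator wells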
# esBAF inh = inhibitors of esBAF chromatin remodeling in mouse ES cells; reporter increase, % at 12.5 µM; 2% of 350,000 active; Bmi1-luciferase knock-in reporter, 24 h; 100% = twice the neutral-well signal; AID 602393; in the data active = activation above about 40%;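 also: 0% = median of the plate's neutral control wells and 100% = double that signal; a rise in the Bmi1 reporter signal indicates esBAF inhibition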
# dFosB activator = enhances mouse delta FosB homodimer DNA binding; purified delta FosB, TAMRA-CDK5 oligo fluorescence polarization; percent of positive-control signal above neutral wells; activation, % at 25 µM; 0.99% of 340,000 active;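 active = mean activation above about 17%, with every replicate also reaching it, limit read from the data, passing the limit was not always enough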
# Target sequence (P13346 whole entry, looked up): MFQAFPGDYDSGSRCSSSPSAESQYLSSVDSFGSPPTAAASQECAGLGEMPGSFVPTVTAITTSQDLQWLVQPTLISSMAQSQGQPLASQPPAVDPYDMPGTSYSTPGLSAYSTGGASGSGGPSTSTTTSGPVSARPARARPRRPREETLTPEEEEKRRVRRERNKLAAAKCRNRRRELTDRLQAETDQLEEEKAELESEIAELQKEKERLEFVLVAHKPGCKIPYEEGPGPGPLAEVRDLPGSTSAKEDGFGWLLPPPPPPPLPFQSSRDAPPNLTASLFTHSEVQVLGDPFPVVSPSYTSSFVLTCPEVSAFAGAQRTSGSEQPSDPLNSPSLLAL
# DYRK1A inh = blocks rat Dyrk1A kinase activity; ADP-Glo luminescence, NFATc1 peptide; inhibition, % at 12.5 µM; 0.43% of 310,000 active; AID 504441; in the data active = inhibition above about 50%;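 also: plate controls were vehicle with enzyme for no effect and no enzyme for full effect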
# Rtt109 HAT inh = blocks Candida albicans Rtt109/Vps75 acetyltransferase activity. purified Rtt109/Vps75, ThioGlo CoA-SH fluorescence, 4 h. inhibition, % at 34.9 µM. Q5AAJ8. AID 540336. 0.16% of 330,000 active;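 active = inhibition of at least 50% in every replicate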
# CDK5 p35 inh = inhibitors of human CDK5/p35 kinase | Q00535+Q15078 | Recombinant CDK5/p35, ADP-Glo luminescence, 60 min | inhibition, % at 10 µM | AID 488839 | 0.01% of 330,000 active;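 active = highest replicate inhibition of at least 50% and at least 75% of replicates reaching 50%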;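 also: plate controls were DMSO neutral control for no effect and GW8510 at 10 µM for full effect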
# Numbers without * were called inactive; ? = inconclusive; . = no result given.
SMILES,SMARCA2 activ,esBAF inh,dFosB activator,DYRK1A inh,Rtt109 HAT inh,CDK5 p35 inh
Cc1noc(C(=O)Nc2ccc(C#N)cc2)c1Cl,-1,12,-10,-2,1,0
Cc1cc(C(=O)O)ccc1N/C=C1\CCCC(C)C1=O (centres undefined),4,64*,11,15,14,3
O=C(OCC(=O)c1c[nH]c2ccccc12)c1cccc([N+](=O)[O-])c1,3,-8,-12,-4,7,-1
CCOC(=O)c1c(C)n(C)c2ccc(OCC(O)CNC(CC)CO)cc12 (centres undefined),1,.,2,6,?,2
Cc1cc(C(=O)COC(=O)C2=COCCO2)c(C)n1-c1cccc(F)c1,2,55*,-1,11,3,1
C[C@H]1CN([C@@H](C)CO)C(=O)c2cccc(NS(=O)(=O)c3ccc(Cl)cc3)c2O[C@H]1CN(C)S(=O)(=O)c1cccs1,.,3,.,.,.,.
COCC(=O)Nc1ccc2c(c1)[C@H]1C[C@H](CC(=O)NCc3cc(F)ccc3F)O[C@@H](CO)[C@H]1O2,.,1,.,.,.,.
COc1ccc(S(=O)(=O)Nc2ccc3c(c2)C(=O)N([C@H](C)CO)C[C@@H](C)[C@@H](CN(C)C(=O)Nc2c(C)noc2C)OCCCC[C@@H](C)O3)cc1,.,-3,.,.,.,.
c1ccc(-n2ncc3c2ncn2cnnc32)cc1,0,6,-2,1,-10,0
CN(CCc1ccccc1)C(=O)c1cc(COc2ccc(F)cc2Cl)on1,7,43*,-21,3,-9,-4
O=c1[nH]c(Cc2cccs2)nc2scc(-c3ccc(Cl)cc3)c12,-3,72*,5,0,-9,-1
O=C(NCc1ccc(Cl)cc1)c1ccccc1CCc1ccccc1,-3,.,-4,4,52*,1
CCCN1C(=O)/C(=C2\SC(N3CCCCC3)=NC2=O)c2ccccc21,6,74*,-26,-1,-2,3
COc1ccc(OC)c2c1sc(=NC(=O)c1ccco1)n2C,-1,8,-4,-7,-1,2
COc1cccc(S(=O)(=O)N2CC[C@@H]3[C@H](CO)Nc4ccc(-c5ccc(C#N)cc5)cc4[C@@H]32)c1,.,7,.,.,.,.
COc1ccc(-n2sc3ccc(F)cc3c2=O)cc1,5,8,0,7,159*,4
C[C@@H]1C[C@H]2[C@@H]3C[C@H](F)C4=CC(=O)C=C[C@]4(C)[C@@]3(F)[C@@H](O)C[C@]2(C)[C@@]1(O)C(=O)COC(=O)C(C)(C)C,-3,0,5,10,3,1
CC(C)NC(=O)N[C@H]1CC[C@H](CCNC(=O)C2CCOCC2)O[C@H]1CO,.,-1,.,.,.,.
C[C@@H]1CCCCO[C@H](CN(C)C(=O)NC2CCCCC2)[C@@H](C)CN([C@H](C)CO)C(=O)c2cc(NC(=O)c3ccncc3)ccc2O1,.,5,.,.,.,.
Oc1ccc(Br)cc1-c1cc(-c2ccccc2)n[nH]1,1,.,9,1,4,0
COc1cccc(-c2cc(C(=O)Nc3cnn(Cc4ccc(F)cc4)c3)no2)c1,-4,-9,2,2,-12,-3
O=C(Nc1cccnc1)c1ccc(-c2ccccc2)cc1,4,93*,0,0,-1,-1
O=C(c1ccc(-c2ccccc2Cl)o1)N1CCC1,5,84*,-17,42,-1,2
O=C(CN1C(=O)COc2ccccc21)NCCCN1CCN(c2ccccc2F)CC1,-1,6,-6,4,21,1
COc1ccc(C2CC(c3ccc(Br)cc3)=NN2C(=S)Nc2ccccc2)cc1 (centres undefined),1,45*,-6,-5,-2,-1
SMILES,SMARCA2 activ,esBAF inh,dFosB activator,DYRK1A inh,Rtt109 HAT inh,CDK5 p35 inh
COc1ccc(Nc2nc(NCc3ccco3)nc(N/N=C/c3ccccc3)n2)cc1,0,-2,29*,-2,25,1
CCC(=O)N1C[C@H](C)[C@@H](OC)CN(C)C(=O)c2ccc(NC(=O)NC(C)C)cc2OC[C@H]1C,.,-5,.,.,.,.
O=C(NCCC1=CCCCC1)c1ccc2c(=O)n3c(nc2c1)CCCCC3,1,43*,-6,1,0,2
Cc1ccc(-c2csc(C(O)c3ccc(F)cc3)n2)cc1C (centres undefined),2,24,.,.,.,.
c1ccc(CSc2nnc(-c3cccnc3)o2)cc1,6,42*,8,10,-3,2
Cc1ccc(OCCn2c(=O)sc3ccccc32)cc1,7,76*,2,0,9,0
CCn1c(C(=O)N2CCc3ccccc3C2)cc2oc3ccccc3c21,-3,-2,-12,4,5,-1
O=C1NC(=S)S/C1=C\c1ccc(SCc2ccco2)o1,.,.,-15,73*,4,0
Cc1cccc(NC(=O)c2cc(-c3cc(Cl)ccc3O)n[nH]2)c1,.,71*,6,-1,1,-1
COc1ccc(NC(=O)N(C)C[C@@H]2Oc3ccc(NC(=O)c4ccncc4)cc3C(=O)N([C@H](C)CO)C[C@H]2C)cc1,.,5,.,.,.,.
Cc1cccc(Nc2nc(-c3ccc(O)cc3O)cs2)n1,5,45*,-6,14,-4,-2
Cc1noc(C)c1NC(=O)Nc1ccc2c(c1)CC(=O)N([C@H](C)CO)C[C@H](C)[C@H](CN(C)S(=O)(=O)c1ccc(Cl)cc1)O2,.,3,.,.,.,.
Cc1ccc(-c2nc(-c3ccccc3)no2)cc1,7.8*,.,3,7,-10,2
O=C(Nc1ccc(F)c(Cl)c1)c1ccc2c(=O)n3c(nc2c1)CCCCC3,0,12,-14,0,-2,-1
O=C(Cn1cnc2c(nnn2-c2cccc(F)c2)c1=O)Nc1ccc2c(c1)OCCO2,1,17,?,6,-10,-2
COc1ccc(C)cc1Nc1nc(N)c2cc(OC)c(OC)cc2n1,.,1,48*,0,2,-1
CN(CCc1ccccn1)c1ccccc1,0,48*,7,-2,-1,0
Cc1ccsc1C(=O)NCCc1c[nH]c2ccccc12,3,50*,4,0,-4,-1
CCC(=O)Nc1ccc2c(c1)OC[C@@H](C)N(C(=O)C1CCC1)C[C@H](C)[C@H](OC)CN(C)C2=O,.,1,.,.,.,.
O=C(NNc1nc2cc3c(cc2s1)OCO3)c1cccc(F)c1,4,47*,-6,11,-1,1
Cc1ccc(C(=O)c2oc3ccccc3c2N)cc1,2,88*,2,5,-4,1
Cc1ccc(SCc2c(C#N)c3ccccc3n2C)cc1,0,6,-8,-7,5,-1
O=c1[nH]c2ccccc2nc1/C=C/c1ccc(O)cc1,4,51*,-9,0,-11,2
CCc1ccc(NC(=O)c2onc(C)c2Cl)cc1,2,54*,1,1,-2,-1
C[C@H](CO)N1C[C@H](C)[C@H](CN(C)Cc2ccc3c(c2)OCO3)OCCCC[C@H](C)Oc2ccc(NS(C)(=O)=O)cc2C1=O,.,-10,.,.,.,.
CN(C)c1ccc(NC(=S)NC(=O)/C=C/c2ccc(Cl)cc2)cc1,5,46*,5,2,17,1

# Screening results from PubChem.
